# According to PubChem BioAssay (NCI):
# About 79,000 compounds went through this panel and 15% of them were active in at least one assay; those are over-represented in the sample as a whole. Unmarked numbers belong to inactive results. The source made the active and inactive calls. Rule as the data show it: active = growth inhibition above about 70%; inactive = the rest.
# Columns and labels:
# [1] = NCI Yeast Anticancer Drug Screen. Data for the rad50 strain (AID 155);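 also: 0% = growth of vehicle-only cultures of the same strain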; conditions: S. cerevisiae rad50 strain growth inhibition, stronger effect = higher value
# Procedure, shortened: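 DNA repair mutant yeast, compound exposure, growth read-out; inhibition is taken relative to vehicle.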
# [2] = NCI Yeast Anticancer Drug Screen. Data for the mec2-1 strain (AID 157); conditions: S. cerevisiae mec2-1 strain, stronger effect = higher value
# Procedure, shortened: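 Test agents were screened against the mec2-1 yeast strain, with defined DNA repair or cell cycle alteration. Growth was scored as inhibition against vehicle-only controls.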
# [3] = NCI Yeast Anticancer Drug Screen. Data for the sgs1 mgt1 strain (AID 161);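 also: 0% = growth of cultures given vehicle only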; conditions: S. cerevisiae sgs1 mgt1 strain, stronger effect = higher value
# Procedure, shortened: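 Mutant yeast exposed to compound; growth scored against vehicle-only wells.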
# [4] = NCI Yeast Anticancer Drug Screen. Data for the cln2 rad14 strain (AID 165);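 also: 0% = growth equal to vehicle treated cultures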; conditions: S. cerevisiae cln2 rad14 strain, stronger effect = higher value
# Procedure, shortened: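 Growth of compound-exposed yeast (cln2 rad14 genotype) measured and expressed as inhibition relative to vehicle.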
# [5] = NCI Yeast Anticancer Drug Screen. Data for the bub3 strain (AID 167); conditions: S. cerevisiae bub3 mutant strain, stronger effect = higher value
# Procedure, shortened: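 In this screen, a yeast mutant lacking normal mitotic checkpoint function is challenged with compound. Relative growth versus vehicle gives the inhibition value.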
# [6] = NCI Yeast Anticancer Drug Screen. Data for the mlh1 rad18 strain (AID 175); conditions: S. cerevisiae mlh1 rad18 strain growth inhibition, stronger effect = higher value
# Procedure, shortened: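 In this whole-cell yeast screen, a strain with altered DNA damage repair is challenged with compound, and its growth is measured against matched vehicle-treated controls.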
# [7] = at 5.0 µM (retest, dose inferred, filed as 0.5)
# [8] = at 50.0 µM (retest, dose inferred, filed as 5.0)
SMILES,"growth inhibition [1, 7]","growth inhibition [1, 8]",growth inhibition ([1]; at 50.0 µM),"growth inhibition [2, 7]","growth inhibition [2, 8]",growth inhibition ([2]; at 50.0 µM),"growth inhibition [3, 7]","growth inhibition [3, 8]",growth inhibition ([3]; at 50.0 µM),"growth inhibition [4, 7]","growth inhibition [4, 8]",growth inhibition ([4]; at 50.0 µM),"growth inhibition [5, 7]","growth inhibition [5, 8]",growth inhibition ([5]; at 50.0 µM),"growth inhibition [6, 7]","growth inhibition [6, 8]",growth inhibition ([6]; at 50.0 µM)
CCOC(=O)C[n+]1c(C)cc(-c2ccccc2)cc1C,-2%,1%,13.6%,7%,-15%,6.3%,-1%,-3%,12.2%,-1%,2%,28.1%,24%,-4%,14.2%,9%,21%,7.55%
CNC(=O)N/N=C/c1ccc([N+](=O)[O-])o1,12%,40%,65.2%,4%,22%,38.6%,7%,29%,70.3% (active),9%,15%,11.8%,10%,38%,34%,12%,48%,71.5% (active)
O=C1C=CC(=O)N1c1cccc(F)c1,96% (active),99% (active),99.7% (active),97% (active),100% (active),99.8% (active),93% (active),99% (active),99.7% (active),82% (active),99% (active),98.8% (active),98% (active),100% (active),99.6% (active),88% (active),100% (active),99.4% (active)
OC[P+](CO)(CO)C12CC3CC(CC(C3)C1)C2,12%,13%,48.5%,8%,11%,71.1% (active),35%,49%,69.8%,18%,30%,67.8%,5%,40%,78% (active),11%,25%,89% (active)
c1ccc(/C(=N\Nc2nc3ccccc3s2)c2ccccn2)cc1,0%,88% (active),71.7% (active),9%,79% (active),73.5% (active),-6%,90% (active),75.4% (active),-17%,75% (active),79.7% (active),-6%,87% (active),78.7% (active),11%,89% (active),81.3% (active)
CCN(CC)Cc1c(-c2ccccc2)oc(-c2ccccc2)c1CN(CC)CC,-15%,33%,64.7%,1%,2%,-0.45%,-15%,33%,-5.75%,-2%,-1%,-9.8%,1%,8%,36.4%,2%,32%,67.4%
CC(C)(C)NC1=NC(C(F)(F)F)(C(F)(F)F)NC(=O)N1,-19%,91% (active),38.9%,-20%,93% (active),40.8%,-52%,88% (active),33.9%,-21%,72% (active),21.3%,-56%,95% (active),70.5% (active),-22%,92% (active),12.4%
Cc1ccc(S(=O)(=O)Nc2ccccc2Cl)cc1,11%,95% (active),94% (active),11%,97% (active),77.3% (active),7%,99% (active),96.5% (active),6%,96% (active),88.5% (active),5%,98% (active),94.2% (active),13%,97% (active),93.8% (active)
FC(F)(F)C(C1=NC(C(F)(F)F)(C(F)(F)F)N=C(N2CCOCC2)O1)C(F)(F)F,24%,33%,24.8%,16%,28%,71.8% (active),20%,48%,30.4%,26%,45%,60.4%,36%,80% (active),13.6%,51%,66%,39.6%
CC1CCC(C(C)C2C(O)CC3C4CC=C5CC(O)CCC5(C)C4CCC32C)NC1 (stereo not given),-23%,81% (active),66.8%,1%,18%,25.1%,12%,96% (active),88.5% (active),3%,23%,23.8%,-1%,70% (active),10.9%,10%,54%,57.5%
